Inhibition data for 98 molecules are collected here from PubChem BioAssay AID1619 (SRMLSC, 2009).

Hit rate of the full screen: of about 220,000 compounds, about 830 (0.38%) were called active.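 The calls were made as follows: active = compound inhibiting the enzyme by more than half at any dose during confirmatory dose-response retesting; inconclusive = strong single-dose inhibitors picked by rank but not retested; inactive = the rest.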 Not all results are given here. Measured potencies and affinities stand elsewhere.

This test deals with Leucine aminopeptidase (Plasmodium falciparum (isolate 3D7)) (UniProt Q8IL11). As to the kind of experiment: P. falciparum M17LAP inhibitors, primary screen, biochemical, fluorogenic H-Leu-NHMec substrate, 1536-well (AID 1619).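 Also: plate controls were full reaction with DMSO carrier for no effect and no enzyme background for full effect.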 The settings on record: recombinant M17LAP, H-Leu-NHMec fluorogenic kinetic assay; at 30 µM; hits give high values.
Leucine aminopeptidase (Plasmodium falciparum (isolate 3D7)), sequence (Q8IL11 whole entry, looked up): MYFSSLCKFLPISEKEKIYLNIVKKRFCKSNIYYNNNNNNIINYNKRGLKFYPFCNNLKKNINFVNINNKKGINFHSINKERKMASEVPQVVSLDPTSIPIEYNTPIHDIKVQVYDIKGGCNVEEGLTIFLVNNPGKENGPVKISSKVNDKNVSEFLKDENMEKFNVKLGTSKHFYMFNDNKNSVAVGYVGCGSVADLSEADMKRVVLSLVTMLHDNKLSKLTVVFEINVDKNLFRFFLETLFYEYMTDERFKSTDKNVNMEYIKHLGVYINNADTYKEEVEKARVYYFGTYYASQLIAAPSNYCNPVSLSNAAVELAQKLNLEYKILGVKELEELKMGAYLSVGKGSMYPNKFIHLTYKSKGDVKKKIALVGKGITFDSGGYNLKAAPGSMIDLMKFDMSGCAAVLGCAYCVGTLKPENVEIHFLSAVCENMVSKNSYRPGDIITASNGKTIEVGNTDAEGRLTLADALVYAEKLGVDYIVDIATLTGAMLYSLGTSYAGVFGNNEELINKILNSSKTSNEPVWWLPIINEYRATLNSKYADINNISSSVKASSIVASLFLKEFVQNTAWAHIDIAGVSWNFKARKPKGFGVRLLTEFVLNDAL
What is called inhibition is the drop in the measured response relative to a control, in per cent. Consider `O=c1c2c(-c3ccc(Cl)cc3)csc2ncn1/N=C/c1cccc([N+](=O)[O-])c1O`, for which the inhibition is -4.46% (inactive). For `Cc1ccc(N2NC(C)(c3cccs3)NC2=S)cc1` (stereo not drawn) the value was -1.38% (inactive); for `COc1cc(NC(=O)c2nccnc2N)cc(C(=O)Nc2cccc(C(F)(F)F)c2)c1`, -5.13% (inactive).

`O=C(O)c1ccc(Cn2cc(C(F)(F)F)ccc2=O)cc1`: the inhibition is -4.03% (inactive). On to `O=C(CC1Sc2ccccc2NC1=O)Nc1cccc(-c2nnc3n2CCCCC3)c1` (stereo not drawn), for which the inhibition was 3% (inactive).

Consider `O=C(CC1Sc2ccccc2NC1=O)Nc1cccnc1` (stereo not drawn), for which the inhibition was 5.83% (inactive). Consider `O=C(O)c1ccc(NC(=O)C2(c3ccccc3)CCCC2)cc1`, for which the inhibition was 3.99% (inactive). As for `Fc1cccc2sc(Nc3nc4c(F)cccc4s3)nc12`, the inhibition is 16.7% (inactive).

For `COc1ccc2nc(Nc3sc4c(c3C(N)=O)CCCC4)sc2c1`, the inhibition is 8.22% (inactive). `CC1CCc2c(sc(NC(=O)C3c4ccccc4Oc4ccccc43)c2C(N)=O)C1` (stereo not drawn): the inhibition was 8.46% (inactive). As to `COC(=O)Nc1sc2c(c1C(N)=O)CCC(C)C2` (stereo not drawn), the inhibition was 26.4% (inactive). As for `CC(=O)c1ccc(Nc2ccc(-c3ccccc3F)nn2)cc1`, the inhibition is 28.4% (inactive). Turning to `COC(=O)c1ccccc1NC(=O)C(C)c1ccc([N+](=O)[O-])cc1` (stereo not drawn), the inhibition was -0.59% (inactive). Take `N#C/C(C(=O)NCc1ccccc1)=C1/N=C(NC(=O)c2cccs2)c2ccccc21`: the inhibition was 5.68% (inactive). Turning to `CCOC(=O)C1=C(C)N=C2SCCC(=O)N2[C@@H]1c1cccs1`, the inhibition is 3.63% (inactive). Take `NC(=O)CC(NC(=O)Cc1cccc2ccccc12)c1ccc(NC2CCC2)c([N+](=O)[O-])c1` (stereo not drawn): the inhibition was 15% (inactive). `COC(=O)c1cn(C(=O)c2cccc(C)c2)c2ccccc12`: the inhibition was 1.71% (inactive).

Regarding `Cc1cccc(NC(=S)NNC(=O)Cc2ccccc2)c1`, the inhibition is 15.6% (inactive). Take `Cc1cccc(C(=O)NC(=S)NNC(=O)COc2ccc(Cl)cc2)c1`: the inhibition is 8.45% (inactive). Regarding `O=C(NNC(=S)NC(=O)c1cccnc1)c1ccc(Cl)cc1`, the inhibition is 71.2% (inactive). Regarding `Cc1cccc(C(=O)NC(=S)NNC(=O)c2ccc(Cl)cc2)c1`, the inhibition was 86.2% (inactive). `O=C(Cc1ccccc1)NNC(=S)NC(=O)c1cccnc1`: the inhibition is 13.8% (inactive).

In the case of `Cc1ccc(C(=O)NC(=S)NNC(=O)COc2ccccc2C)cc1`, the inhibition was -0.9% (inactive).

`Cc1cccc(C(=O)NC(=S)Nc2ccccc2C(=O)O)c1`: the inhibition is 3.36% (inactive). Turning to `O=C(NC(=S)NNC(=O)c1ccccc1F)c1cccnc1`, the inhibition was 5.36% (inactive). In the case of `O=C(O)c1ccc2c(c1)SC1=NS(=O)(=O)CCN12`, the inhibition was -2.18% (inactive). Turning to `CCN1CCN(C(=O)CSc2cc(=O)n(CC)c3ccccc23)CC1`, the inhibition was 4.46% (inactive). For `CCC(C)NC(=O)CS(=O)Cc1nc(-c2ccccc2C)oc1C` (stereo not drawn) the value was 2.41% (inactive); for `Cn1c(N)c(C(=O)c2ccc(F)cc2F)c(=O)n(C)c1=O`, 5.53% (inactive). The value for `COC(=O)[C@H](Cc1ccccc1)NC(=O)O[C@H]1C(=O)c2ccc(OC)cc2O[C@@H]1c1ccc2c(c1)OCO2` was -10.7% (inactive); that for `O=C(O)Cc1ccc(NC(=O)C2CC=CCC2C(=O)O)cc1` (stereo not drawn) was 11.1% (inactive); that for `CC(=O)Nc1ccc(NC(=O)[C@@H]2CCCC[C@@H]2C(=O)O)cc1` was -3.15% (inactive). In the case of `CCCOC(=O)c1ccc(NC(=O)C2C3CCC(C3)C2C(=O)O)cc1` (stereo not drawn), the inhibition was 43.4% (inactive). Take `CC(=O)Nc1ccc(NC(=O)C2CCCCC2C(=O)O)cc1` (stereo not drawn): the inhibition was 8.65% (inactive). With `COC(=O)c1ccc(NC(=O)C2C3CCC(C3)C2C(=O)O)cc1` (stereo not drawn), the inhibition was 39% (inactive). `O=C(O)C1CCCCC1C(=O)Nc1ccc(-c2ccccc2)cc1` (stereo not drawn): the inhibition was 6.02% (inactive). For `O=C(O)[C@H]1CCCC[C@H]1C(=O)Nc1ccc(Nc2ccccc2)cc1`, the inhibition is 54.9% (inactive).

On to `CN(C(=O)c1ccc(NC(=O)C2CC=CCC2C(=O)O)cc1)c1ccccc1` (stereo not drawn), for which the inhibition is 45.1% (inactive). Regarding `O=C(O)CCSCCCN1C(=O)c2cccc3cccc(c23)C1=O`, the inhibition was 8.08% (inactive). The value for `CCCc1cc(=O)[nH]c(SCC(=O)Nc2cc(C)on2)n1` was 3.41% (inactive). As to `Cc1ccc(C2CC(C(F)(F)F)n3nc(C(=O)Nc4c(C)n(C)n(-c5ccccc5)c4=O)cc3N2)cc1` (stereo not drawn), the inhibition is 2.06% (inactive).

Regarding `COc1ccc(NC(=O)c2ccc(-n3c(C)ccc3C)cc2)c(OC)c1`, the inhibition is 4.59% (inactive).

In the case of `Cc1nc(C)c(-c2csc(Nc3ccc(F)cc3)n2)s1`, the inhibition was -0.33% (inactive). For the molecule `Cc1ccc(Oc2ncc(-c3ccc(Cl)cc3)cn2)cc1`, the inhibition was -3.58% (inactive). On to `CCOC(=O)N1CCN(c2cc(N)c([N+](=O)[O-])cc2F)CC1`, for which the inhibition was -0.96% (inactive). As to `Cc1ccc(C(=O)Nc2ccn(Cc3ccc(F)cc3)n2)o1`, the inhibition is 2% (inactive). Consider `COc1ccc(C(=O)Nc2cccc(C(=O)NCc3ccccc3)c2)cc1`, for which the inhibition was 3.07% (inactive). With `Oc1ccc(C(c2nnnn2CCc2ccccc2)N2CCN(c3nc4ccccc4s3)CC2)cc1` (stereo not drawn), the inhibition is 3.87% (inactive). For `CCOC(=O)NCc1ccc(Cl)c(Cl)c1`, the inhibition is -9.33% (inactive). As for `CC(C)(C)OC(=O)CN1C(=O)C(Sc2n[nH]c(-c3ccccc3)n2)CCc2ccccc21` (stereo not drawn), the inhibition is 3.43% (inactive). Turning to `CCSc1nc(N)nc(-c2cccs2)c1C#N`, the inhibition was 5.48% (inactive). For the molecule `CN(Cc1ccccc1)Cc1nc2c([nH]1)c(=O)[nH]c(=O)n2C`, the inhibition was -7.23% (inactive). As for `CC(NC(=O)c1cccnc1)C(c1cccs1)N1CCN(C)CC1` (stereo not drawn), the inhibition is 0.81% (inactive). Consider `O=C(O)Cc1ccc(NC(=O)C2CCCCC2C(=O)O)cc1` (stereo not drawn), for which the inhibition was 19% (inactive). For `CN(C1CCCCC1)S(=O)(=O)c1ccc(NC(=O)C2CCCCC2C(=O)O)cc1` (stereo not drawn) the value was 44% (inactive); for `CCOC(=O)N1CCN(C(=O)c2ccc(CS(=O)(=O)c3c(Cl)cccc3Cl)o2)CC1`, 3.87% (inactive); for `CCCCOc1ccc(C(=O)OCC(=O)Nc2cc(C)on2)cc1`, 2.23% (inactive). `CCOC(=O)c1c(CSCc2ccccc2)oc2ccc(O)c(CN(C)C)c12`: the inhibition was -2.1% (inactive). As for `Cc1ccc2c(=O)[nH]c(Cc3ccccc3C(=O)O)nc2c1`, the inhibition was 2.27% (inactive). As to `Cc1ccc(NN=C2c3ccccc3-c3ccccc32)cc1`, the inhibition is 5.01% (inactive).

As for `Cc1ccc(N/N=C2/CCCNC2=O)cc1`, the inhibition was 40.4% (inactive). The value for `Cc1ccc(N(CC(O)CN2C(=O)NC(C)(C)C2=O)S(=O)(=O)c2ccc(C)cc2)cc1` (stereo not drawn) was -16.4% (inactive); that for `Cc1ccc(/C=N/Nc2cccc(C(=O)O)c2)s1` was 53.6% (inactive); that for `CC(C)(C)c1ccc(/C=N/Nc2cccc(C(=O)O)c2)cc1` was 12.1% (inactive). As to `O=C(O)c1ccc(/C=N/NC(=O)c2ccc(F)cc2)cc1`, the inhibition was 7.3% (inactive). In the case of `Fc1ccc(N/N=C/c2ccncc2)c(F)c1`, the inhibition is -6.64% (inactive). On to `Cc1ccc(/C=N/Nc2ccc(Cl)c(C(=O)O)c2)s1`, for which the inhibition was 49.5% (inactive).

As for `O=C(O)c1ccc(N/N=C/c2ccc(-c3ccccc3)cc2)cc1`, the inhibition is 2.22% (inactive).

`O=C(O)c1ccc(/C=N/Nc2cccc(C(F)(F)F)c2)cc1`: the inhibition is 16.4% (inactive). On to `O=C(O)c1ccc(N/N=C/c2ccc(F)c(F)c2)cc1`, for which the inhibition was 50.5% (inactive).

On to `C=CCNC(=O)CN1CCC(NC(=O)c2ccco2)CC1`, for which the inhibition was 4.27% (inactive). As for `Cc1ccc(/C=N/NC(=O)Cn2cncn2)cc1`, the inhibition is 2.86% (inactive). In the case of `CC(=O)N1CCN(c2ccc(NC(=O)c3ccc4c(c3)OCO4)cc2)CC1`, the inhibition is -9.38% (inactive). As to `COc1ccc(C2Nc3ccccc3C(=O)N2c2ccccc2)cc1CN1CCOCC1` (stereo not drawn), the inhibition was -163% (inactive). Regarding `CC(/C=C/c1ccc2c(c1)OCO2)=N/NC(=O)c1cccnc1`, the inhibition was 17.2% (inactive).

On to `Cc1ccc(NNC(=O)c2ccc(Cl)cc2)nn1`, for which the inhibition was 17.4% (inactive). On to `COc1ccc(/C=N/Nc2ccc(C(=O)O)cc2)cc1OC`, for which the inhibition is 25.7% (inactive). Turning to `COc1cc(/C=N/Nc2ccc(C(=O)O)cc2)ccc1O`, the inhibition was 22.3% (inactive). As for `CCOc1ccc(OCC)c(NC(=O)C2CCCN(S(=O)(=O)c3c(C)noc3C)C2)c1` (stereo not drawn), the inhibition was 3.89% (inactive).

For `COc1ccc(OC)c(N/C=C2/CCCCC2=O)c1`, the inhibition was 5.47% (inactive). In the case of `NC(=O)COc1ncn(-c2ccccc2)n1`, the inhibition was 1.05% (inactive). Regarding `CC(=O)COc1ncn(-c2ccccc2)n1`, the inhibition is 42.4% (inactive). As to `CCCCC(=O)Nc1nnc(-c2ccc(OC)cc2)s1`, the inhibition was 4.4% (inactive). For `O=C(CN1C(=O)NC2(CCCC2)C1=O)OCc1cc(=O)n2cc(Br)ccc2n1` the value was -0.9% (inactive); for `O=C1CCCCN1CCc1c[nH]c2ccccc12`, 15.4% (inactive). Turning to `COc1ccc(N2CCN(c3n[nH]c(N)n3)CC2)cc1`, the inhibition was 0.79% (inactive). Take `COc1ccc(-n2nc3c(N)n[nH]c3cc2=O)cc1`: the inhibition is -0.44% (inactive). Take `O=C(CC12CC3CC(CC(C3)C1)C2)NC(=S)NCc1ccccc1`: the inhibition was -4.21% (inactive). On to `Cc1cccnc1CN1CCN(C(=O)c2cc(COc3ccc4ncccc4c3)on2)CC1`, for which the inhibition was 0.97% (inactive). On to `Cc1ccccc1NC(=O)c1cnc2ccccn2c1=O`, for which the inhibition is 2.31% (inactive). As to `O=C(Nc1cccc(C(F)(F)F)c1)c1cccnc1`, the inhibition is -1.75% (inactive). For `Cn1ncc(N)c1C(=O)Nc1cccc(C(F)(F)F)c1`, the inhibition was 1.2% (inactive). In the case of `CSc1nc2nc3c(cc2c(=O)n1-c1ccc(C)cc1)COC(C)(C)C3`, the inhibition is 3.67% (inactive). Regarding `CCc1ccc(CN(C)C(=O)CCc2nnc(Cc3cccc(C)c3)o2)nc1`, the inhibition is -6.64% (inactive). For `Cc1cccc(C)c1NC(=O)CSCC(=O)O`, the inhibition was 4.91% (inactive). Consider `Cc1cccc(C)c1NC(=O)CSCCO`, for which the inhibition is 0.75% (inactive). For the molecule `CCOC(=O)CSc1nc(-c2ccccc2)nc2ccc(C)cc12`, the inhibition was 2.78% (inactive).

For the molecule `CC1CN(c2nc(-c3ccccc3)nc3ccccc23)CC(C)O1` (stereo not drawn), the inhibition is 4.44% (inactive).
